Data on seven compounds can be found in PubChem BioAssay (Tox21).

The structures appear in SMILES notation. Values without a mark were called inactive. Inconclusive results are not listed. Calls of active or inactive are those of the source. Unless noted, calls follow the shape of the dose curve; as a rule, active = well fitted curve in the direction sought with a large enough effect in the repeat runs; inconclusive = weak or mixed curves; inactive = no such curve, though single readings can be large; an effect the other way counts as inactive or inconclusive.

A short description of assay [1]: qHTS assay for small molecule agonists of the p53 signaling pathway (AID 651631; calls by dose curve; also: nearly all actives have a fitted effect of over 15% in size; also: potency is read from the fitted curve at half-maximal effect). The note with it: HCT-116 p53RE-bla reporter, beta-lactamase FRET ratio, 16 h; series mostly up to 73.3 µM. A digest of the protocol:
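Beta-lactamase reporter activity under p53 response elements was quantified in HCT-116 cells by FRET fluorescence, following 16 h incubation with test compounds at 37 °C and 2 h substrate development at room temperature.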
For orientation: qHTS replaces the single test concentration by a dilution series.

A short description of assay [2]: qHTS assay for small molecules that induce genotoxicity in human embryonic kidney cells expressing luciferase-tagged ATAD5 (AID 651632). Also: nearly all actives have a fitted effect of over 15% in size. Particulars: HEK293T ATAD5-luciferase induction, 16 h; series mostly up to 83.3 µM. A digest of the protocol:
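Luminescent reporter readout, HEK293T ATAD5-luc line: 16 hr drug exposure (37C, 5% CO2) followed by Amplite, 30 min RT.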

The nature of assay [3]: qHTS assay for small molecule agonists of the p53 signaling pathway - cell viability (AID 651633; calls by dose curve; also: nearly all actives have a fitted effect of over 30% in size). Particulars: p53RE-bla HCT-116 viability, ATP luminescence, 16 h; series mostly up to 83.3 µM. The procedure, abridged: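 p53RE-bla cells, seeded at 4,000 per well and rested 5 h at 37 C/5% CO2, received compounds in DMSO for 16 h at 37 C. CellTiter-Glo was then added, and luminescence was read after 30 min at room temperature to gauge cytotoxicity.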

Assay [4] in a line: qHTS assay for small molecules that induce genotoxicity in human embryonic kidney cells expressing luciferase-tagged ATAD5 - cell viability (AID 651634; calls by dose curve; also: nearly all actives have a fitted effect of over 25% in size). The note with it: HEK293T ATAD5-luc cells viability, CellTiter-Fluor, 15.5 h; series mostly up to 83.3 µM. A digest of the protocol:
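Viability read: CellTiter-Fluor fluorescence, 30 min at 37C. Cells: HEK293T, luciferase-tagged ATAD5. Exposure: 15.5 hr, 37C, 5% CO2, compound or DMSO vehicle.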

Assay [5] can be described thus: qHTS assay for small molecule disruptors of the mitochondrial membrane potential - cell viability (AID 720634; calls by dose curve;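 also: human HepG2 liver cancer cells; nearly all actives have a fitted effect of over 20% in size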). Particulars: HepG2 viability, ATP luminescence (CellTiter-Glo), 1 h; series mostly up to 83.2 µM. A digest of the protocol:
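HepG2, 1 hr compound, 37 C. ATP luminescence via CellTiter-Glo, 30 min RT, same well as m-MPI.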

A short description of assay [6]: qHTS assay to test for compound auto fluorescence at 590 nm (red) in HepG2 cells (AID 720674). The note with it: HepG2 autofluorescence, red 540/590 nm, 1 h; series mostly up to 91.3 µM. The procedure, abridged: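 Rose Bengal sodium served as the red fluorophore standard. HepG2 monolayers (overnight attachment, MEM with 10% FBS) were exposed to test compounds for 1 hr at 37 C and read at Ex 540/Em 590 nm.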

A short description of assay [7]: qHTS assay to test for compound auto fluorescence at 535 nm (green) in HepG2 cells (AID 720675). Particulars: green autofluorescence 485/535 nm, 1 h; series mostly up to 91.3 µM.
Assay [8] can be described thus: qHTS assay to test for compound auto fluorescence at 460 nm (blue) in HEK293 cells (AID 720678). The note with it: blue autofluorescence 405/460 nm; series mostly up to 91.3 µM. The procedure, abridged:
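HEK293, 2,000 cells/well, 10% dialyzed FBS; attach 4-5 hr 37C; pin compound or DMSO; o/n 37C/5% CO2; fluorescence 405/460 nm; triamterene-equivalent units.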

Assay [9] is described as follows: qHTS assay to test for compound auto fluorescence at 590 nm (red) in HEK293 cells (AID 720679). The note with it: red autofluorescence 540/590 nm; series mostly up to 91.3 µM. A digest of the protocol:
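Intensity at 540nm excitation and 590nm emission is reported as Rose Bengal sodium-equivalent autofluorescence. Measurements followed overnight exposure (37C, 5% CO2) of HEK293 cells, 2,000 per well, to 23 nL compound.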

The nature of assay [10]: qHTS assay to test for compound auto fluorescence at 535 nm (green) in HEK293 cells (AID 720680). Particulars: green autofluorescence 485/535 nm; series mostly up to 91.3 µM.
Assay [11] can be described thus: qHTS assay to test for compound auto fluorescence at 590 nm (red) in HepG2 cell free culture (AID 720684). The note with it: cell-free medium autofluorescence, red 540/590 nm; series mostly up to 91.3 µM. The procedure, abridged:
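Red fluorescence (540 nm excitation, 590 nm emission) was measured after compound transfer into cell-free MEM supplemented with 10% FBS. Values are equivalencies against Rose Bengal sodium.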

Assay [12] in a line: qHTS assay to test for compound auto fluorescence at 460 nm (blue) in HepG2 cell free culture (AID 720685). The note with it: Cell-free culture medium, blue autofluorescence 405/460 nm; series mostly up to 91.3 µM. The procedure, abridged: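 Compound (23 nL) or DMSO pinned into cell-free MEM with 10% FBS; blue fluorescence read at 405/460 nm excitation/emission, expressed as auto-fluorescence equivalency to triamterene.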

The nature of assay [13]: qHTS assay to test for compound auto fluorescence at 535 nm (green) in HepG2 cell free culture (AID 720686). Particulars: Cell-free medium, green autofluorescence 485/535 nm; series mostly up to 91.3 µM.
Assay [14] can be described thus: qHTS assay to test for compound auto fluorescence at 460 nm (blue) in HepG2 cells (AID 720687). Particulars: autofluorescence 405/460 nm, 1 h; series mostly up to 91.3 µM. The procedure, abridged:
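Cells (2,000/well in MEM with 10% FBS) attached overnight at 37 C, then were exposed to compound or DMSO for 1 hr at 37 C, 5% CO2. Fluorescence read at Ex/Em 405/460 nm, expressed as triamterene-equivalent signal.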

Assay [15] is described as follows: qHTS assay to test for compound auto fluorescence at 460 nm (blue) in HEK293 cell free culture (AID 720681). Particulars: cell-free medium, autofluorescence 405/460 nm (blue); series mostly up to 91.3 µM. The procedure, abridged:
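Test compounds were pinned into cell-free culture medium (DMEM with 10% FBS) and fluorescence was read directly at Ex/Em 405/460 nm. Signals were expressed as fluorescence equivalents of triamterene, with DMSO vehicle as control.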

A short description of assay [16]: qHTS assay to test for compound auto fluorescence at 590 nm (red) in HEK293 cell free culture (AID 720683). Particulars: cell-free medium autofluorescence, Ex540/Em590 red; series mostly up to 91.3 µM. The procedure, abridged:
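Tox21 10K library compounds were pinned into cell-free DMEM with 10% FBS and fluorescence was read at excitation 540 nm. Activity is expressed as Rose Bengal sodium equivalency.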

Assay [17] addresses Glucocorticoid receptor (Homo sapiens) (UniProt P04150). Briefly: qHTS assay to identify small molecule antagonists of the glucocorticoid receptor (GR) signaling pathway (AID 720692; active = well fitted inhibition curve with a large enough effect in the signal ratio in the repeat runs, not every such curve was filed as active; the % refers to the signal ratio). Particulars: GR-bla HeLa, beta-lactamase FRET ratio, dexamethasone-stimulated, 18 h; series mostly up to 58.5 µM. The procedure, abridged: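 Inhibition of glucocorticoid signalling is measured in HeLa cells with a GRE-controlled beta-lactamase reporter; cells are co-treated with compound and 5 nM dexamethasone (final) for 18 h before FRET substrate readout.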

The nature of assay [18]: qHTS assay to test for compound auto fluorescence at 535 nm (green) in HEK293 cell free culture (AID 720682). Particulars: cell-free medium, green autofluorescence 485/535 nm, active compounds read high; series mostly up to 91.3 µM. The procedure, abridged: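 Each library compound, or DMSO control, is added by pintool to medium alone, comprising DMEM and 10% FBS. Emission at 535 nm following 485 nm excitation is quantified against fluorescein.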

Assay [19] addresses Glucocorticoid receptor (Homo sapiens) (UniProt P04150). Briefly: qHTS assay to identify small molecule agonists of the glucocorticoid receptor (GR) signaling pathway (AID 720691; active = well fitted activation curve with a large enough effect in the signal ratio in the repeat runs, not every such curve was filed as active; the % refers to the signal ratio). The note with it: GR-bla HeLa, beta-lactamase reporter ratio, 18 h; series mostly up to 62.4 µM. The procedure, abridged:
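qHTS in GR-bla HeLa cells: 4 h settling at 37 C/5% CO2, 18 h compound incubation at 37 C, 2 h LiveBLAzer B/G FRET substrate at room temperature, fluorescence intensity measured.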
% is scaled to controls: 0 for no effect and ±100 for the full control effect.

Sequence of Glucocorticoid receptor (Homo sapiens) (P04150 whole entry, looked up): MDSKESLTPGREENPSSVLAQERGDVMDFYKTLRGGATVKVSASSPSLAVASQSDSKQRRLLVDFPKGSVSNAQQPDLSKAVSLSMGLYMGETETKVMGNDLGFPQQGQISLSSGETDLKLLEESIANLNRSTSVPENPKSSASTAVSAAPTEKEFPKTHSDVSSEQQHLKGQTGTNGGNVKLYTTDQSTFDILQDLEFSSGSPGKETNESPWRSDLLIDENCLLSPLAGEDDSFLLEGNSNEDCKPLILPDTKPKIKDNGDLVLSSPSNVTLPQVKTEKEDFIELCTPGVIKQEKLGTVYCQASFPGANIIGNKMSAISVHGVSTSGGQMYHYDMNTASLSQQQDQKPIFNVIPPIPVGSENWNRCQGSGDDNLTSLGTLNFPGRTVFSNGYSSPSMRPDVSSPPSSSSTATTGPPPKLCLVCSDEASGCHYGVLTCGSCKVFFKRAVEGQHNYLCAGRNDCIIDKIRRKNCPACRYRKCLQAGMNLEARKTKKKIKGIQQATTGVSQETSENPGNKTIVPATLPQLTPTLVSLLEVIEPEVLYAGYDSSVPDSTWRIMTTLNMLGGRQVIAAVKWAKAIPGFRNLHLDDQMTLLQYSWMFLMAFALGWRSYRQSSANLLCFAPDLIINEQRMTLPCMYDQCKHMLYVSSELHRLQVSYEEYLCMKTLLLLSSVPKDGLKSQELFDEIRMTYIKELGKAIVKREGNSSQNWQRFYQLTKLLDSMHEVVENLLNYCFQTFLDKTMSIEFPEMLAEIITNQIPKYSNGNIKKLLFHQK

Regarding `Nc1cnn([C@@H]2O[C@H](CO)[C@@H](O)[C@H]2O)c(=O)n1`, the Potency in assay [1] is 1940 nM (active). Besides, the Potency entry in assay [2], in assay [3], in assay [4], in assay [5], in assay [8] and in [12] was “inactive” each time. Further, in [14], the Potency entry is “inactive”. Also, the compound was classed as inactive in assay [6], in assay [7], in assay [9], in [10], in [11] and in assay [13].
Regarding `O=C(O)C1CCC(C(=O)O)CC1` (stereo not given), the Potency result in [1], in assay [2], in assay [3], in assay [4], in assay [5] and in assay [8] was “inactive” each time. Besides, the Potency result in assay [15], in [12], in [14] and in assay [17] was “inactive” in each case. Also, the outcome in [6], in assay [7], in assay [9], in assay [10], in assay [16] and in assay [11] was inactive. Moreover, the outcome in [13] was inactive.
For the compound `CCOc1cc(OCC)c(C(=O)CCC(=O)O)cc1OCC`, the Potency result in [1], in assay [2], in assay [3], in assay [4], in [5] and in assay [8] was “inactive” each time. For the same compound, the Potency result in [14], in [19] and in assay [17] was “inactive” in each case. The outcome in assay [6], in [7], in assay [9], in [10], in assay [18] and in [16] was inactive. For the same compound, the result in assay [11] was inactive.
For the compound `Cc1cccc(OCCOc2cccc(C)c2)c1`, the Potency result in assay [1], in [2], in assay [3], in assay [4], in assay [5] and in assay [8] was “inactive” each time. For the same compound, the Potency entry in [15], in assay [12], in assay [14], in assay [19] and in assay [17] was “inactive” throughout. Besides, the result in [6], in assay [7], in assay [9], in [10], in [18] and in assay [16] was inactive. In addition, the compound was called inactive in [11] and in assay [13].
Turning to `CCCCCCCCCCCCCCCBr`, the Potency entry in [1], in [2], in [3], in assay [4], in assay [5] and in [8] was “inactive” in each case. Besides, the Potency result in assay [15], in assay [12], in assay [14] and in assay [19] was “inactive” each time. Also, the compound was classed as inactive in [6], in assay [7], in assay [9], in assay [10], in [18] and in [16]. Moreover, the outcome in [11] and in [13] was inactive.
As to `CN(C)CCCOc1nn(Cc2ccccc2)c2ccccc12`, the Potency entry in assay [1], in assay [2], in [3], in assay [4], in assay [5] and in [17] was “inactive” in each case. In addition, the fluorescence, relative to Rose Bengal in assay [6] was -0.438% [at 18.6 µM]. Besides, the fluorescence, % of fluorescein control in [7] was -0.0147% [at 18.6 µM]. Besides, the fluorescence, % of fluorescent control in [9] was 0.312% [at 18.6 µM]; in assay [15], -0.101% [at 18.6 µM]; in assay [16], 0.117% [at 18.6 µM]; in assay [12], -0.0147% [at 18.6 µM]; in assay [14] it was -0.0064% [at 18.6 µM]. In assay [10], the fluorescence, % of fluorescein was 0.0226% [at 18.6 µM]. Also, the activity change in assay [18] is -0.0035% [at 18.6 µM]. In assay [11], the fluorescence, % of Rose Bengal was -0.0465% [at 18.6 µM].
For the compound `COc1ccc(C(C)=O)cc1`, the Potency result in assay [1], in [2], in assay [3], in assay [4], in [5] and in assay [8] was “inactive” throughout. Also, the Potency entry in assay [15], in [12] and in assay [14] was “inactive” throughout. The compound was classed as inactive in [6], in assay [7], in [9], in [10], in assay [16] and in assay [11].
